# Hits are enriched below; roughly 4% of the tested compounds scored in any of these assays.
# GDH-TPI counter-1 = counter-screen for M. tuberculosis FBA inhibitors: GDH-TPI coupled enzymes; GDH-TPI coupled enzyme counterscreen, NADH absorbance; inhibition, % at 4.8 µM; 360,000 tested, 1.2% active; AID 588335; in the data active = inhibition above about 30%;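 also: 0% = DMSO wells and 100% = wells lacking the enzyme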
# Rv3671c protease = inhibits the M. tuberculosis serine protease Rv3671c. inhibition, % at 5.96 µM. P9WHR9. 320,000 tested, 0.048% active. AID 2606; in the data active = inhibition above about 38%;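 also: extracellular domain of Rv3671c used as enzyme; 0% = enzyme with DMSO and 100% = no enzyme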
# Target sequence (P9WHR9 whole entry, looked up, the tested form may be a part): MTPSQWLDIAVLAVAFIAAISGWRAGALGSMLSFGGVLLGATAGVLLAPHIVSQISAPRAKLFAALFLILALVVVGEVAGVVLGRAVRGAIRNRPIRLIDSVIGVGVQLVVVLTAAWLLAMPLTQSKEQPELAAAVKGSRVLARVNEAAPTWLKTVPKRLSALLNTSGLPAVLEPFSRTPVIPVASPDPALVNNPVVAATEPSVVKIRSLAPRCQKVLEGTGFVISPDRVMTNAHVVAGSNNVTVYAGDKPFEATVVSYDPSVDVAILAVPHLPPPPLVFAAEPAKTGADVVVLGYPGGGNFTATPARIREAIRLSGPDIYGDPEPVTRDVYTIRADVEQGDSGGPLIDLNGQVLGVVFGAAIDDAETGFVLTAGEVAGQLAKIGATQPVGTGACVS
# Mtb bLac sens = beta-lactam sensitization of Mtb H37Rv. inhibition, % at 25 µM. 330,000 tested, 0.27% active. M. tuberculosis H37Rv growth with meropenem, percent inhibition; call rule not given here;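 also: growth measured after seven days incubation then overnight dye step; 0% = bacteria only wells and 100% = bacteria with antibiotic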
# RecA splice inh = inhibitors of M. tuberculosis RecA intein splicing; P9WHJ3; cell-free RecA intein splicing, fluorescence; inhibition, % (no concentration beside the values); 290,000 tested, 0.75% active; AID 2221; in the data active = inhibition above about 30%; inconclusive = no clear call, values can overlap the other calls;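 also: 0% = vehicle wells and 100% = reference inhibitor control wells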
# Mtb UGM inh = inhibitors of M. tuberculosis UDP-galactopyranose mutase; P9WIQ1; purified UGM, fluorescence polarization probe displacement; inhibition, % at 10 µM; 320,000 tested, 0.06% active; in the data active = inhibition above about 10%, passing the limit was not always enough; inconclusive = no clear call, values can overlap the other calls
# FBA Mtb inh = Mtb fructose-bisphosphate aldolase inhibition | P9WQA3 | purified M. tuberculosis FBA, fluorescence read-out | inhibition, % at 1 µM | 360,000 tested, 2.3% active | AID 588726;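 also: 0% = vehicle and 100% = reference inhibitor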
# Mtb FBA confirm = Mtb FBA inhibition, confirmed | shares compounds with FBA Mtb inh | purified M. tuberculosis FBA, fluorescence read-out | inhibition, % at 1 µM | 5,600 tested, 78% active | AID 651616;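 also: 0% = vehicle wells and 100% = reference inhibitor wells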
# GDH-TPI counter-2 = inhibits GDH-TPI coupling enzymes, flagging Mtb FBA hits | shares compounds with FBA Mtb inh | GDH-TPI coupled enzyme counterscreen, fluorescence | inhibition, % at 1 µM | 5,600 tested, 81% active; in the data active = inhibition above about 10%
# GDH-TPI DR = GDH-TPI dose response counter-screen for Mtb FBA | IC50, µM | GDH-TPI coupled enzyme assay, fluorescence, artifact counterscreen | 170 tested, 79% active | AID 652145 | shares compounds with FBA Mtb inh; call rule not given here
# An asterisk follows results filed as active; ? = inconclusive; nt = no result given; + = active, no number. Rule as the data show it, unless noted: active = inhibition above about 27%; inactive = the rest.
SMILES,GDH-TPI counter-1,Rv3671c protease,Mtb bLac sens,RecA splice inh,Mtb UGM inh,FBA Mtb inh,Mtb FBA confirm,GDH-TPI counter-2,others
CCn1c(/C=C/c2ccccc2)nc2ccccc21,65*,0,47,4,0,58*,+,+,
CCCCN(CC)C(=O)c1cc2c(=O)n3cccc(C)c3nc2s1,11,0,2,-15,0,70*,+,167*,
COc1cc(/C=N/Nc2cc(C)nc(N)n2)ccc1O,19,2,4,-2,1,-1,nt,nt,
Cc1c(C(=O)N(CCO)Cc2ccccc2)oc2c(F)cccc12,3,-12,-2,0,8,2,nt,nt,
Cc1cc(=O)n2cc(-c3ccccc3)nc2[nH]1,6,-8,-2,4,0,89*,121*,94*,
CCOc1ccc(C(C(=O)NC(C)(C)C)N(CCOC)C(=O)CCC(=O)Nc2ccccn2)cc1 (configuration not stated),-2,-2,-11,nt,1,40*,60*,53*,
COC(=O)C1C(O)=C(C=Nc2cccc3ccccc23)C(=O)CC1(C)C (configuration not stated),5,-8,91,-2,-1,32*,131*,93*,
COc1ccc(S(=O)(=O)N2CCC3(CC2)CC(=O)c2ccccc2O3)cc1OC,6,1,-6,0,0,5,nt,nt,
Cc1cc2oc(=O)c(CC(=O)NCCCN(C)C)c(C)c2c2occ(C(C)(C)C)c12,nt,-6,11,0,2,nt,nt,nt,
CC1CCN(C(=O)COC(=O)c2cc(Cl)cc(Cl)c2N)CC1,-2,-14,7,-1,3,81*,110*,90*,
COc1cc2c(cc1OC)-c1cc(NC3CCCCCCC3)nc(=O)n1CC2,21,0,42,5,1,9,nt,nt,
COc1ccc(/C=N/Nc2ccc(C(=O)O)cc2)cc1Br,24,-9,18,-7,1,2,nt,nt,
CCCCCCCN(C(=O)CCl)c1cccc(C)c1,-10,-2,54,-2,2,3,nt,nt,
O=c1[nH]c2cc3c(cc2cc1CN(Cc1cccs1)Cc1nnnn1Cc1ccco1)OCCO3,24,-24,-5,-16,1,35*,84*,78*,
COc1ccccc1-c1cc(-c2ccccc2)nc(SCC(=O)O)c1C#N,5,nt,6,2,1,1,nt,nt,
CCOc1ccc2c(C)cc(=O)oc2c1OCC,12,7,6,0,-2,10,nt,nt,
CCc1cc(=O)oc2cc(C)cc(OCC(=O)NCc3ccccn3)c12,0,4,-4,-1,-2,84*,196*,144*,
CCOC(=O)c1sc(=S)n(C)c1NC(=O)c1cccc(Br)c1,25,-4,-2,-1,-2,2,nt,nt,
Cc1nc2ccccn2c1C(=O)NCCCN1CCOCC1,6,3,-7,1,3,2,nt,nt,
CCN1CCN(C(=O)C(C)Oc2ccc(S(=O)(=O)N3CCCC3)cc2C(N)=O)CC1 (configuration not stated),9,-7,4,nt,2,0,nt,nt,
COCCCNC(=O)CCc1c(C)nc2c(c(C)nn2-c2ccccc2)c1C,4,nt,0,-1,1,41*,52*,44*,
CCOC(=O)C/C(C)=N\Nc1nc(-c2ccccc2)cs1,14,1,2,0,0,69*,54*,42*,
O=C1c2cccc3cccc(c23)C(=O)N1c1ccccn1,9,5,-5,1,-2,51*,-16,-16,
CCCCCc1nnc(NC(=O)NS(=O)(=O)c2ccc(C)cc2)s1,2,4,-7,-1,0,41*,151*,121*,
COCCNC(=O)Cc1c(C)c2c(cc(C)c3c(C(C)(C)C)coc32)oc1=O,12,-10,38,4,-4,43*,70*,65*,
SMILES,GDH-TPI counter-1,Rv3671c protease,Mtb bLac sens,RecA splice inh,Mtb UGM inh,FBA Mtb inh,Mtb FBA confirm,GDH-TPI counter-2,others
O=S(Cc1cc(Sc2ccccc2)nc(-c2ccccc2)n1)c1ccccc1 (configuration not stated),-7,-5,24,-1,1,2,nt,nt,
OC(c1ccc(F)c(F)c1)c1ncc(-c2ccc(F)cc2)[nH]1 (configuration not stated),5,nt,nt,nt,nt,1,nt,nt,
CC1(C)CC(=O)C=C(c2ccccc2-c2ccc(S(C)(=O)=O)cc2)C1=O,4,nt,nt,nt,nt,-2,nt,nt,
NC(Cc1ccc(F)cc1)c1csc(Nc2ccc(C(F)(F)F)cn2)n1 (configuration not stated),-3,nt,nt,nt,nt,2,nt,nt,
CC1=C(/C=C/C(C)=C/C=C/C(C)=C\C(=O)O)C(C)(C)CCC1,6,-1,-6,7,6,5,nt,nt,
Nc1cc(Cl)ccc1C(=O)OCC(=O)N1CCCCCC1,8,5,5,nt,0,60*,-7,-8,
CCN(CC)c1ccc(/C=N/NC(=O)c2cccc(S(=O)(=O)N3CCOCC3)c2)c(O)c1,18,25,2,-1,-1,-8,nt,nt,
C=CCN1C(c2cccc(C(F)(F)F)c2)=CS/C1=C(/C#N)c1nnc(N2CCOCC2)n1-c1ccccc1,19,0,-7,1,-4,0,nt,nt,
CC(C)C(=O)Nc1sc2c(c1-c1nc3ccccc3[nH]1)CCCC2,14,-17,-7,3,2,43*,+,182*,
CCOc1ccc(/C=C2\CCC(C3CCCC3)C2=O)cc1 (configuration not stated),1,-5,1,6,-1,2,nt,nt,
O=C(/C=C/c1ccccc1)NC(=S)Nc1ccccc1,25,1,6,2,-1,27*,6,-1,
CC(C)Oc1ccc(S(=O)(=O)N2CCOCC2)cc1NC(=O)CSC(=S)N1CCCC1,-12,nt,nt,nt,nt,1,nt,nt,
COc1ccc(C(=O)NCCNc2nc3ccc(C)cc3cc2C#N)cc1OC,-1,-1,-9,-31,1,35*,+,158*,
Nc1c(C(=O)Nc2ccccc2F)sc2nc(-c3ccco3)ccc12,32*,-10,28,-23,2,40*,50*,43*,
O=C(NCCCCc1ccccc1)c1cccc(Br)c1,8,-5,3,2,0,-1,nt,nt,
COc1cc2c(cc1OC)-c1cc(Nc3ccccc3C)nc(=O)n1CC2,23,3,-3,0,1,0,nt,nt,
Cc1ccc(NC(=O)c2c(F)cccc2Cl)cc1S(=O)(=O)N1CCOCC1,7,-4,4,nt,-1,1,nt,nt,
Nc1ccc(C(=O)N/N=C\c2ccc(OC(=O)c3ccccc3Cl)cc2)cc1,15,4,5,-3,2,-1,nt,nt,
O=C(NCCC(=O)N(CCc1ccccc1)Cc1ccccc1)c1ccc([N+](=O)[O-])cc1,-5,0,3,7,-1,-2,nt,nt,

# Source: PubChem (several laboratories)
